Among the data in the OligoGym collection are sensor-assay potency score (higher = more potent) values, retold here.
Also: reference of the scale not given here.

For the first test, the target named is CDH2. Put plainly: pooled miR-30 sensor sort-seq; sequence = guide strand. As to conditions: shRNA.
As to TATCTCTTACATCATCTTCTGG, the sensor-assay potency score (higher = more potent) was -0.0628.

As to TTTTTATCTCTATCAGACCTGA, the sensor-assay potency score (higher = more potent) is -0.29.

As for TTCATAGTCAAACACTAACAGG, the sensor-assay potency score (higher = more potent) was -1.55.

In the case of ATAACTGTAACAGACACGGTTG, the sensor-assay potency score (higher = more potent) was -0.196.

In the case of TTTTGTCTTTTACTTATCGTTT, the sensor-assay potency score (higher = more potent) was -0.959.

TAAGCTGAGCAAAATCACCATT: the sensor-assay potency score (higher = more potent) is -0.593.

As to TTTATCTTTAAATTAAGCTGAG, the sensor-assay potency score (higher = more potent) was -0.626.

TTTCTCTTAATAGTCACTGGAG: the sensor-assay potency score (higher = more potent) is -0.274.

TCACATTTGGTGATTCTCGGTC gave a sensor-assay potency score (higher = more potent) of 0.353.

As for TTGTACTTGTCCAAAAACCAAG, the sensor-assay potency score (higher = more potent) was -1.35.

A further test deals with CDK9. The description is as above. Conditions: shRNA.
On to TATTTGGAAACTTCATCACAAA, for which the sensor-assay potency score (higher = more potent) was -1.19.

As for TCTCGTATTTGGAAACTTCATC, the sensor-assay potency score (higher = more potent) was -1.02.

As to TTGTCGATGAGGTCCAGTGCGT, the sensor-assay potency score (higher = more potent) was -0.728.

Consider AAAACATTGCTCAACAGCCCAG, for which the sensor-assay potency score (higher = more potent) is -1.38.

Regarding TTGATCTCCCGCAAGGCTGTAA, the sensor-assay potency score (higher = more potent) is -0.379.

Take ATTCTCGTGTTTTAGAAGCTGA: the sensor-assay potency score (higher = more potent) stood at 0.181.

On to TTAGCAGCCTTCATGTCCCTAT, for which the sensor-assay potency score (higher = more potent) is -0.0117.

TAGAAGCTGAAGGATCTTGATC: the sensor-assay potency score (higher = more potent) was -0.488.

On to TTGACCACATTCTCGTGTTTTA, for which the sensor-assay potency score (higher = more potent) was -0.499.

For the sequence TACCAGAGTGTCACCACACGGT, the sensor-assay potency score (higher = more potent) was 0.18.

On to TTTTAGAAGCTGAAGGATCTTG, for which the sensor-assay potency score (higher = more potent) is -0.461.

In the case of AACTTGACCAAAACATTGCTCA, the sensor-assay potency score (higher = more potent) is -0.141.

Take ATCTCTGCCATGATGCACCCAG: the sensor-assay potency score (higher = more potent) is -0.791.

Consider TGAAGGATCTTGATCTCCCGCA, for which the sensor-assay potency score (higher = more potent) was -0.0916.

On to TTTCTGTGGATGTAGTAGAGGC, for which the sensor-assay potency score (higher = more potent) was -0.227.

On to TACTCGAACATGGACGTCAGGT, for which the sensor-assay potency score (higher = more potent) was -0.285.

The sequence TTCTTCAGAGCCACCTTCTGGC gave a sensor-assay potency score (higher = more potent) of 0.0361.

With TTGAACACCTCCCCGAAGGTGC, the sensor-assay potency score (higher = more potent) was -0.836.

TCGAACACCAGGTATATACTAC: the sensor-assay potency score (higher = more potent) is -0.813.

As for TTTTCCATCAGCACCTTCTTCA, the sensor-assay potency score (higher = more potent) is -0.28.

AAGTACTCGAACATGGACGTCA returned a sensor-assay potency score (higher = more potent) of 0.37.

For TATACTACCCTTGCAGCGGTTA, the sensor-assay potency score (higher = more potent) was -0.622.

In the case of TCAAGTTGACCACATTCTCGTG, the sensor-assay potency score (higher = more potent) is -0.846.

In the case of TATATACTACCCTTGCAGCGGT, the sensor-assay potency score (higher = more potent) was -0.627.

In the next test the target is CDKL2. Described as above. As to conditions: shRNA.
For TTTCTTTCTTCAACTAAGGAAT, the sensor-assay potency score (higher = more potent) is -1.1.

TTTAGTAACTTGATTTCTCGCA: the sensor-assay potency score (higher = more potent) was determined as 0.263.

On to TACTTTTAACTGTAGTTCTTGG, for which the sensor-assay potency score (higher = more potent) was -0.4.

For the sequence TTTAACTGTAGTTCTTGGGAAA, the sensor-assay potency score (higher = more potent) is -0.938.

TTAGTAACTTGATTTCTCGCAT came in with a sensor-assay potency score (higher = more potent) of 0.346.

On to TTTGTCATCGTCACTTTCTAAG, for which the sensor-assay potency score (higher = more potent) is -0.977.
